Test results taken from PubChem BioAssay (NCI).
Compounds without any hit were thinned out: in the full panel of roughly 83,000, 20% have a hit.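 Single-concentration screen, 48 h exposure, 96-well plates. Endpoint: percent growth. Below 10 = active.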 Unmarked numbers belong to inactive results. Activity calls are given as the source filed them.

system: CCRF-CEM leukemia; assay: NCI-60 one-dose screen, 48 h (100 = growth as untreated, 0 = no growth, -100 = all killed); conditions: 10 µM unless noted

Structure (SMILES) | growth
Cn1c(/C(C#N)=C/c2ccc3ccccc3c2)cc2ccccc21 | 11.8%
Cn1cc(-c2nc(-c3c[nH]c4ncccc34)cs2)c2cc(F)ccc21 | 25.8%
CC(=O)N1N=C(c2ccc(C)cc2)CC1c1ccc(Oc2ccc(Br)cc2)cc1 (stereo not drawn) | 93.2%
NC1=NN=C2N(N)C(=O)c3cnn(-c4ccccc4)c3N2c2nc(-c3ccccc3)cc(-c3ccccc3)c21 | 96.7%
CN(C)c1ccc(-c2ccc(-c3ccc(C(=N)N)c(F)c3)s2)cc1 | -37.4% (active)
Cc1c(C)c2c(c(C)c1NC(=O)CCCCCCC(=O)O)CCC(C)(CCCC(C)CCCC(C)CCCC(C)C)O2 (stereo not drawn) | 71.3%
Cc1cc(C)nc(NC(N)=NCCc2ccccc2)n1 | 45.3%
C=C(C)[C@@H]1CC[C@]2(C(=O)O)CC[C@]3(C)[C@H](CC[C@@H]4[C@@]5(C)C/C(=C/c6ccc(OC)cc6)C(=O)C(C)(C)[C@@H]5CC[C@]43C)[C@@H]12 | 24%
COc1ccc2[nH]cc(-c3nc(-c4c[nH]c5ncccc45)cs3)c2c1 | 28.3%
Cn1cccc1/C=C1/SC(=S)N(CCc2ccc(O)cc2)C1=O | 21.9%
CN1CCN(CCOc2ccc(-c3cnc4c(-c5ccccc5F)cnn4c3)cc2)CC1 | 5.37% (active)
Cc1ccc(-c2nc([P+](c3ccccc3)(c3ccccc3)c3ccccc3)c(N3CCOCC3)o2)cc1 | 8.32% (active)
O=C1OC(c2ccc(Cl)c(Cl)c2)=C/C1=C/c1cccc([N+](=O)[O-])c1 | 103%
